# According to PubChem BioAssay (NCI):
# This is part of a sample that, as a whole, favours compounds with a hit. Of some 79,000 tested, about 15% had one in any assay. A number with no mark means an inactive call. The source made the active and inactive calls. No stated cut-off is given here; in the data, active means growth inhibition above about 70%; inactive means the rest.
# What was measured:
# [1] = NCI Yeast Anticancer Drug Screen. Data for the wt1 strain (AID 149);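 further: 0% = growth of vehicle-treated wt1 cultures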; conditions: S. cerevisiae wt1 strain (SPY 50644) growth inhibition, hits give high values
# Summary of the method: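 wt1 yeast, compound-treated; % growth inhibition vs vehicle control.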
# [2] = NCI Yeast Anticancer Drug Screen. Data for the rad50EPP+ strain (AID 151);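 further: 0% = growth of vehicle-treated control cultures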; conditions: S. cerevisiae rad50 mutant strain, hits give high values
# Summary of the method: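 Vehicle-normalised growth inhibition; rad50EPP+ yeast strain, altered in DNA damage repair, compound-treated.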
# [3] = NCI Yeast Anticancer Drug Screen. Data for the mgt1 strain (AID 153); conditions: S. cerevisiae mgt1 mutant growth inhibition, hits give high values
# Summary of the method: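 Vehicle-normalized growth inhibition is determined in mgt1 yeast, a strain selected for a defined alteration in DNA repair or cell cycle control.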
# [4] = NCI Yeast Anticancer Drug Screen. Data for the rad50 strain (AID 155);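 further: 0% = growth of vehicle-only cultures of the same strain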; conditions: S. cerevisiae rad50 strain growth inhibition, hits give high values
# Summary of the method: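 Genetically altered yeast (DNA repair pathway); compound treatment; growth inhibition vs vehicle ctrl.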
# [5] = NCI Yeast Anticancer Drug Screen. Data for the mec2-1 strain (AID 157); conditions: S. cerevisiae mec2-1 strain, hits give high values
# Summary of the method: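 Mutant yeast (mec2-1) grown with compound; growth inhibition relative to vehicle control reported.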
# [6] = NCI Yeast Anticancer Drug Screen. Data for the rad14 strain (AID 159);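 further: 0% = growth of vehicle-treated control cultures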; conditions: S. cerevisiae rad14 strain growth inhibition, hits give high values
# Summary of the method: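 Test compounds were applied to a repair-deficient yeast strain. Its growth was then compared with that of cultures given vehicle alone, and inhibition was expressed relative to those controls.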
# [7] = NCI Yeast Anticancer Drug Screen. Data for the sgs1 mgt1 strain (AID 161);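 further: 0% = growth of cultures given vehicle only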; conditions: S. cerevisiae sgs1 mgt1 strain, hits give high values
# Summary of the method: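 Yeast cells carrying a defined DNA-repair defect were exposed to test compounds. Growth inhibition was measured relative to vehicle-treated controls.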
# [8] = NCI Yeast Anticancer Drug Screen. Data for the CLN2oe strain (AID 163);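 further: 0% = growth of vehicle-only control cultures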; conditions: S. cerevisiae CLN2oe strain, hits give high values
# Summary of the method: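 Compounds are applied to yeast harbouring a defined cell-cycle control change; reduced growth compared with vehicle-treated controls gives the value.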
# [9] = NCI Yeast Anticancer Drug Screen. Data for the cln2 rad14 strain (AID 165);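 further: 0% = growth equal to vehicle treated cultures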; conditions: S. cerevisiae cln2 rad14 strain, hits give high values
# Summary of the method: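 Readout is yeast growth inhibition versus vehicle-treated controls, using a strain with cln2 and rad14 alterations exposed to compound.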
# [10] = NCI Yeast Anticancer Drug Screen. Data for the bub3 strain (AID 167); conditions: S. cerevisiae bub3 mutant strain, hits give high values
# Summary of the method: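 Yeast carrying a defined mutation is treated with each compound, and growth is compared with that of vehicle-exposed cells to give inhibition.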
# [11] = NCI Yeast Anticancer Drug Screen. Data for the wt2 strain (AID 169);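 further: 0% = growth of vehicle-treated yeast cultures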; conditions: S. cerevisiae wt2 strain growth inhibition, hits give high values
# Summary of the method: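 Against vehicle-treated controls, the growth of yeast exposed to each compound was compared, and the inhibition was recorded.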
# [12] = NCI Yeast Anticancer Drug Screen. Data for the mlh1 strain (AID 171);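 further: 0% = growth of vehicle-treated control cultures of the same strain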; conditions: S. cerevisiae mlh1 strain growth inhibition, hits give high values
# Summary of the method: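 Measured: yeast growth. Reference: vehicle-treated controls. Organism: strain with a defined alteration affecting DNA damage repair or cell cycle control, treated with compound.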
# [13] = NCI Yeast Anticancer Drug Screen. Data for the sgs1 strain (AID 173);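 further: 0% = growth of vehicle-only control cultures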; conditions: S. cerevisiae sgs1 mutant, hits give high values
# Summary of the method: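 Each compound was added to cultures of the altered yeast strain. Growth was recorded, and inhibition was derived by comparison with vehicle controls.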
# [14] = NCI Yeast Anticancer Drug Screen. Data for the mlh1 rad18 strain (AID 175); conditions: S. cerevisiae mlh1 rad18 strain growth inhibition, hits give high values
# Summary of the method: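 Genetically defined yeast (DNA repair-deficient) exposed to compounds; growth inhibition determined relative to vehicle.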
# [15] = NCI Yeast Anticancer Drug Screen. Data for the rad18 strain (AID 177); conditions: S. cerevisiae rad18 mutant growth inhibition, hits give high values
# Summary of the method: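 Vehicle-treated cultures served as the baseline for scoring compound-induced growth inhibition in DNA-repair-mutant yeast.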
# [16] = at 5.0 µM (retest, dose inferred, filed as 0.5)
# [17] = at 50.0 µM (retest, dose inferred, filed as 5.0)
smiles,measurement,setting,value
O=C1c2ccccc2C2CCC1c1ccccc12 (stereo not drawn),growth inhibition,[1]; at 1.2 µM,-12%
same,growth inhibition,[1]; at 3.7 µM,-14%
same,growth inhibition,[1]; at 11.0 µM,-13%
same,growth inhibition,[1]; at 33.0 µM,-6%
same,growth inhibition,[1]; at 100.0 µM,97% (active)
same,growth inhibition,[2]; at 1.2 µM,1%
same,growth inhibition,[2]; at 3.7 µM,-4%
same,growth inhibition,[2]; at 11.0 µM,-2%
same,growth inhibition,[2]; at 33.0 µM,50%
same,growth inhibition,[2]; at 100.0 µM,68%
same,growth inhibition,[3]; at 1.2 µM,-12%
same,growth inhibition,[3]; at 3.7 µM,6%
same,growth inhibition,[3]; at 11.0 µM,5%
same,growth inhibition,[3]; at 33.0 µM,17%
same,growth inhibition,[3]; at 100.0 µM,97% (active)
same,growth inhibition,[4]; at 1.2 µM,-19%
same,growth inhibition,[4]; at 3.7 µM,-5%
same,growth inhibition,[4]; [16],0%
same,growth inhibition,[4]; at 11.0 µM,3%
same,growth inhibition,[4]; at 33.0 µM,20%
same,growth inhibition,[4]; [17],-29%
same,growth inhibition,[4]; at 50.0 µM,62.9%
same,growth inhibition,[4]; at 100.0 µM,94% (active)
same,growth inhibition,[5]; at 1.2 µM,-24%
same,growth inhibition,[5]; at 3.7 µM,-14%
same,growth inhibition,[5]; [16],-6%
same,growth inhibition,[5]; at 11.0 µM,3%
same,growth inhibition,[5]; at 33.0 µM,12%
same,growth inhibition,[5]; [17],-19%
same,growth inhibition,[5]; at 50.0 µM,-6.1%
same,growth inhibition,[5]; at 100.0 µM,98% (active)
same,growth inhibition,[6]; at 1.2 µM,-25%
same,growth inhibition,[6]; at 3.7 µM,-24%
same,growth inhibition,[6]; at 11.0 µM,-17%
same,growth inhibition,[6]; at 33.0 µM,-6%
same,growth inhibition,[6]; at 100.0 µM,97% (active)
same,growth inhibition,[7]; [16],-15%
same,growth inhibition,[7]; [17],-7%
same,growth inhibition,[7]; at 50.0 µM,9.45%
same,growth inhibition,[8]; at 1.2 µM,2%
same,growth inhibition,[8]; at 3.7 µM,-5%
same,growth inhibition,[8]; at 11.0 µM,7%
same,growth inhibition,[8]; at 33.0 µM,59%
same,growth inhibition,[8]; at 100.0 µM,98% (active)
same,growth inhibition,[9]; [16],-19%
same,growth inhibition,[9]; [17],13%
same,growth inhibition,[9]; at 50.0 µM,18.3%
same,growth inhibition,[10]; at 1.2 µM,-22%
same,growth inhibition,[10]; at 3.7 µM,-30%
same,growth inhibition,[10]; [16],-32%
same,growth inhibition,[10]; at 11.0 µM,-33%
same,growth inhibition,[10]; at 33.0 µM,33%
same,growth inhibition,[10]; [17],89% (active)
same,growth inhibition,[10]; at 50.0 µM,7.05%
same,growth inhibition,[10]; at 100.0 µM,97% (active)
same,growth inhibition,[11]; at 1.2 µM,-1%
same,growth inhibition,[11]; at 3.7 µM,-11%
same,growth inhibition,[11]; at 11.0 µM,4%
same,growth inhibition,[11]; at 33.0 µM,0%
same,growth inhibition,[11]; at 100.0 µM,97% (active)
same,growth inhibition,[12]; at 1.2 µM,-3%
same,growth inhibition,[12]; at 3.7 µM,6%
same,growth inhibition,[12]; at 11.0 µM,14%
same,growth inhibition,[12]; at 33.0 µM,28%
same,growth inhibition,[12]; at 100.0 µM,94% (active)
same,growth inhibition,[13]; at 1.2 µM,-12%
same,growth inhibition,[13]; at 3.7 µM,-18%
same,growth inhibition,[13]; at 11.0 µM,-18%
same,growth inhibition,[13]; at 33.0 µM,18%
same,growth inhibition,[13]; at 100.0 µM,96% (active)
same,growth inhibition,[14]; [16],-45%
same,growth inhibition,[14]; [17],26%
same,growth inhibition,[14]; at 50.0 µM,10.6%
same,growth inhibition,[15]; at 1.2 µM,-40%
same,growth inhibition,[15]; at 3.7 µM,-30%
same,growth inhibition,[15]; at 11.0 µM,-38%
same,growth inhibition,[15]; at 33.0 µM,-26%
same,growth inhibition,[15]; at 100.0 µM,96% (active)
CC1C=CN(N(C)C)C2=C1C(=O)c1cnccc1C2=O (stereo not drawn),growth inhibition,[1]; at 1.2 µM,-1%
same,growth inhibition,[1]; at 3.7 µM,7%
same,growth inhibition,[1]; at 11.0 µM,47%
same,growth inhibition,[1]; at 33.0 µM,83% (active)
same,growth inhibition,[1]; at 100.0 µM,96% (active)
same,growth inhibition,[2]; at 1.2 µM,-4%
same,growth inhibition,[2]; at 3.7 µM,53%
same,growth inhibition,[2]; at 11.0 µM,82% (active)
same,growth inhibition,[2]; at 33.0 µM,91% (active)
same,growth inhibition,[2]; at 100.0 µM,93% (active)
same,growth inhibition,[3]; at 1.2 µM,-31%
same,growth inhibition,[3]; at 3.7 µM,9%
same,growth inhibition,[3]; at 11.0 µM,51%
same,growth inhibition,[3]; at 33.0 µM,87% (active)
same,growth inhibition,[3]; at 100.0 µM,96% (active)
same,growth inhibition,[4]; at 1.2 µM,31%
same,growth inhibition,[4]; at 3.7 µM,68%
same,growth inhibition,[4]; [16],81% (active)
same,growth inhibition,[4]; at 11.0 µM,86% (active)
same,growth inhibition,[4]; at 33.0 µM,93% (active)
same,growth inhibition,[4]; [17],93% (active)
same,growth inhibition,[4]; at 50.0 µM,85% (active)
same,growth inhibition,[4]; at 100.0 µM,96% (active)
same,growth inhibition,[5]; at 1.2 µM,-36%
same,growth inhibition,[5]; at 3.7 µM,-23%
same,growth inhibition,[5]; [16],30%
same,growth inhibition,[5]; at 11.0 µM,49%
same,growth inhibition,[5]; at 33.0 µM,86% (active)
same,growth inhibition,[5]; [17],95% (active)
same,growth inhibition,[5]; at 50.0 µM,92.2% (active)
same,growth inhibition,[5]; at 100.0 µM,96% (active)
same,growth inhibition,[6]; at 1.2 µM,-70%
same,growth inhibition,[6]; at 3.7 µM,-31%
same,growth inhibition,[6]; at 11.0 µM,46%
same,growth inhibition,[6]; at 33.0 µM,89% (active)
same,growth inhibition,[6]; at 100.0 µM,95% (active)
same,growth inhibition,[7]; [16],48%
same,growth inhibition,[7]; [17],86% (active)
same,growth inhibition,[7]; at 50.0 µM,89.7% (active)
same,growth inhibition,[8]; at 1.2 µM,-11%
same,growth inhibition,[8]; at 3.7 µM,10%
same,growth inhibition,[8]; at 11.0 µM,49%
same,growth inhibition,[8]; at 33.0 µM,90% (active)
same,growth inhibition,[8]; at 100.0 µM,93% (active)
same,growth inhibition,[9]; [16],25%
same,growth inhibition,[9]; [17],-18%
same,growth inhibition,[9]; at 50.0 µM,87.8% (active)
same,growth inhibition,[10]; at 1.2 µM,-38%
same,growth inhibition,[10]; at 3.7 µM,-8%
same,growth inhibition,[10]; [16],12%
same,growth inhibition,[10]; at 11.0 µM,46%
same,growth inhibition,[10]; at 33.0 µM,89% (active)
same,growth inhibition,[10]; [17],6%
same,growth inhibition,[10]; at 50.0 µM,85.2% (active)
same,growth inhibition,[10]; at 100.0 µM,97% (active)
same,growth inhibition,[11]; at 1.2 µM,5%
same,growth inhibition,[11]; at 3.7 µM,6%
same,growth inhibition,[11]; at 11.0 µM,43%
same,growth inhibition,[11]; at 33.0 µM,90% (active)
same,growth inhibition,[11]; at 100.0 µM,96% (active)
